Measurements from PubChem BioAssay (NCI).
This is part of a sample that, as a whole, favours compounds with a hit. Of some 79,000 tested, about 15% had one in any assay. A number with no mark means an inactive call. Calls of active or inactive are those of the source. No stated cut-off is given here; in the data, active means growth inhibition above about 70%; inactive means the rest.

Assays:
[1] = NCI Yeast Anticancer Drug Screen. Data for the rad50 strain (AID 155);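 further: 0% = growth of vehicle-only cultures of the same strain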; conditions: S. cerevisiae rad50 strain growth inhibition, stronger effect = higher value
Method in brief: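 Compounds were tested on a yeast strain with an engineered DNA damage repair alteration; the reported value is growth inhibition normalised to vehicle treatment.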

[2] = NCI Yeast Anticancer Drug Screen. Data for the mec2-1 strain (AID 157); conditions: S. cerevisiae mec2-1 strain, stronger effect = higher value
Method in brief: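 Vehicle-treated cultures served as reference for growth inhibition of compound-exposed mec2-1 yeast.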

[3] = NCI Yeast Anticancer Drug Screen. Data for the sgs1 mgt1 strain (AID 161);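 further: 0% = growth of cultures given vehicle only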; conditions: S. cerevisiae sgs1 mgt1 strain, stronger effect = higher value
Method in brief: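 Test agents were incubated with a DNA-repair-mutant yeast strain. Growth was then read and compared against vehicle-treated controls.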

[4] = NCI Yeast Anticancer Drug Screen. Data for the cln2 rad14 strain (AID 165);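 further: 0% = growth equal to vehicle treated cultures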; conditions: S. cerevisiae cln2 rad14 strain, stronger effect = higher value
Method in brief: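 Each compound was tested on cln2 rad14 yeast. Inhibition of growth was calculated against vehicle-exposed controls.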

[5] = NCI Yeast Anticancer Drug Screen. Data for the bub3 strain (AID 167); conditions: S. cerevisiae bub3 mutant strain, stronger effect = higher value
Method in brief: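 Growth of a checkpoint-deficient yeast mutant is measured after compound exposure. Values represent inhibition relative to vehicle.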

[6] = NCI Yeast Anticancer Drug Screen. Data for the mlh1 rad18 strain (AID 175); conditions: S. cerevisiae mlh1 rad18 strain growth inhibition, stronger effect = higher value
Method in brief: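 Vehicle-treated cultures served as the reference for growth inhibition in a yeast strain carrying DNA damage repair alterations exposed to each compound.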

[7] = at 5.0 µM (retest, dose inferred, filed as 0.5)
[8] = at 50.0 µM (retest, dose inferred, filed as 5.0)

SMILES	growth inhibition [1, 7]	growth inhibition [1, 8]	growth inhibition ([1]; at 50.0 µM)	growth inhibition [2, 7]	growth inhibition [2, 8]	growth inhibition ([2]; at 50.0 µM)	growth inhibition [3, 7]	growth inhibition [3, 8]	growth inhibition ([3]; at 50.0 µM)	growth inhibition [4, 7]	growth inhibition [4, 8]	growth inhibition ([4]; at 50.0 µM)	growth inhibition [5, 7]	growth inhibition [5, 8]	growth inhibition ([5]; at 50.0 µM)	growth inhibition [6, 7]	growth inhibition [6, 8]	growth inhibition ([6]; at 50.0 µM)
COc1cc(/C=C/C(=O)CC(=O)/C=C/c2ccc(O)c(OC)c2)ccc1O	55%	95% (active)	83.8% (active)	74% (active)	93% (active)	87.1% (active)	20%	89% (active)	88% (active)	15%	88% (active)	84.3% (active)	27%	80% (active)	83.7% (active)	55%	91% (active)	85.5% (active)
O=[N+]([O-])CC(O)c1ccccc1 (stereo not drawn)	4%	26%	98.4% (active)	-1%	-3%	52.2%	-2%	1%	50.2%	-2%	-1%	98.6% (active)	-2%	1%	50.9%	-2%	4%	51.9%
Oc1cc(Cl)ccc1Cc1ccc(Cl)cc1O	97% (active)	100% (active)	99.8% (active)	99% (active)	100% (active)	99.7% (active)	98% (active)	100% (active)	99.6% (active)	98% (active)	94% (active)	99.5% (active)	99% (active)	100% (active)	99.6% (active)	96% (active)	96% (active)	99.7% (active)
Cn1c(COC(=O)NC2CCCCC2)c(COC(=O)NC2CCCCC2)c2ccc3cc(Cl)c(Cl)cc3c21	8%	31%	18.1%	-5%	8%	23.2%	-3%	29%	56.5%	15%	12%	49.2%	15%	30%	72.7% (active)	9%	11%	21.8%
OC(c1cc(-c2ccc(C(F)(F)F)cc2)nc(C(F)(F)F)c1)C1CCCCN1 (stereo not drawn)	23%	39%	56.1%	24%	35%	76.2% (active)	33%	60%	45.5%	31%	7%	25.7%	11%	36%	33.5%	34%	65%	
Cn1c(-c2ccccc2)c(/C=C/C2=[N+](C)c3ccccc3C2(C)C)c2ccccc21	88% (active)	99% (active)	99.6% (active)	72% (active)	99% (active)	99.6% (active)	96% (active)	56%	99.6% (active)	59%	98% (active)	99% (active)	93% (active)	100% (active)	99.5% (active)	89% (active)	99% (active)	99% (active)
CC(C)=CCCC(C)C1=C(O)C(=O)C(C)=CC1=O (stereo not drawn)	25%	97% (active)	88.8% (active)	19%	98% (active)	93.3% (active)	15%	99% (active)	90.8% (active)	24%	86% (active)	70%	19%	99% (active)	90.6% (active)			
C=C(CO)C(=O)OC1CC(=C)C2CC(O)C(C)C2C2OC(=O)C(=C)C12 (stereo not drawn)	20%	97% (active)	86.7% (active)	15%	98% (active)	52.5%	10%	97% (active)	92.5% (active)	13%	89% (active)	32.4%	9%	97% (active)	79.4% (active)	26%	98% (active)	87.7% (active)
CCCCCCCCCCCCCCCCSC(=NCC)NCC	99% (active)	99% (active)	99.3% (active)	67%	99% (active)	99.7% (active)	98% (active)	100% (active)	99.6% (active)	23%	99% (active)	98.3% (active)	81% (active)	99% (active)	99.5% (active)	98% (active)	99% (active)	99.3% (active)
Cc1nc(Sc2nc3ccc([N+](=O)[O-])cc3s2)sc1C	-8%	86% (active)	88.2% (active)	-12%	90% (active)	86.5% (active)	-2%	92% (active)	84.1% (active)	-9%	85% (active)	46%	-12%	88% (active)	57.3%			
CCOC(=O)c1c(C)[nH]c2ccc(O)cc12	6%	15%	98.3% (active)	1%	-3%	96% (active)	-13%	20%	97% (active)	-12%	-10%	94.3% (active)	-24%	5%	97.3% (active)			
